PubChem BioAssay (NCI)
The panel holds about 79,000 compounds, 15% with a hit somewhere; the sample as a whole holds those more often. A number with no mark means an inactive call. Activity calls are given as the source filed them. Cut-off read from the data, not from the text of the source: active = growth inhibition above about 70%; inactive = the rest.

Assay: NCI Yeast Anticancer Drug Screen. Data for the rad52 strain (AID 147);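 note: 0% = growth of vehicle-treated control cultures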
Details: S. cerevisiae rad52 mutant growth inhibition, stronger effect = higher value
Method: Growth inhibition of yeast strains with defined genetic alterations is measured as a screen for potential anti-cancer activity. Selected strains with alterations in DNA damage repair or cell cycle control were exposed to compounds and growth inhibition was measured relative to vehicle treated controls. The strain used in this assay is rad52

| SMILES | growth inhibition (at 1.2 µM) [%] | growth inhibition (at 3.7 µM) [%] | growth inhibition (at 11.0 µM) | growth inhibition (at 33.0 µM) | growth inhibition (at 100.0 µM) |
| --- | --- | --- | --- | --- | --- |
| Nc1cc(F)cc2c1-c1ccc(F)cc1C2 | -1 | -1 | 3% | 30% | 92% (active) |
| CC(C)(C)[OH+][O-].[O-]c1ccc(Cl)cc1C=Nc1ccc(Cl)cc1[O-].[O]=[V] | 0 | 4 | 11% | 30% | 59% |
| N#C/C(=C/N1C(=O)/C(=C/c2ccc([N+](=O)[O-])cc2)SC1=S)c1nc2ccccc2s1 | 5 | 9 | 18% | 36% | 77% (active) |
| COc1cc([C@@H]2c3cc4c(cc3[C@@H](OC3OC5COC(C)OC5C(O)C3O)[C@H]3COC(=O)[C@H]23)OCO4)cc(OC)c1O (stereo not given in full) | 1 | 4 | 20% | 51% | 81% (active) |
| O=C1C=CC(=O)N1c1ccc(I)cc1 | 12 | 26 | 97% (active) | 99% (active) | 98% (active) |
| Nc1nc(N)c2cc(Sc3ccc4ccccc4c3)ccc2n1 | 28 | 69 | 92% (active) | 96% (active) | 92% (active) |
| Oc1ccccc1N=Cc1ccc(Cl)cc1 | 5 | 10 | 20% | 29% | 39% |
| c1ccc2c(c1)Cn1c-2nc2ccccc21 | 1 | 1 | 8% | 78% (active) | 97% (active) |
